Results from PubChem BioAssay (NCATS).
Inconclusive results are not listed. Entries that show only a call come without a potency. Calls of active or inactive are those of the source. The call rests on the fitted dose curve; in most records, active means well fitted inhibition curve with a large enough effect; inconclusive means small, poorly fitted or top-dose-only effect; inactive means flat fitted curve, though single readings scatter.

Target: Calcium and integrin-binding protein 1 (Homo sapiens) (UniProt Q99828)
Test: Primary qHTS for Identification of Calcium Integrin Binding Protein 1 (CIB1) Competitor (AID 1508620);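 further: GST tagged CIB1 binding a fluorescein labelled alphaIIb integrin peptide tracer; top concentration of the series differs between compounds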
Summary of the method: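 Fluorescence polarization competition: CIB1-GST (1 uM final) preincubated with compound 15 min at room temperature, then FITC-labeled alphaIIb peptide (100 nM final) added for another 15 min. Polarization read at Ex 480/Em 540.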

Calcium and integrin-binding protein 1 (Homo sapiens), sequence (Q99828 whole entry, looked up): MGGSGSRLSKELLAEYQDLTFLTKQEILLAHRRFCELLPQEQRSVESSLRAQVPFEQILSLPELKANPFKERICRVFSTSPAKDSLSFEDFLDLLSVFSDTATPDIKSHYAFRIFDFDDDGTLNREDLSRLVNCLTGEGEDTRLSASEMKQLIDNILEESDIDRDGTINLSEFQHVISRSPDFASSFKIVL

| Compound | Potency |
| --- | --- |
| COc1cccc(C2c3c(ncn(CCN4CCOCC4)c3=N)Oc3ccc4ccccc4c32)c1 (configuration not stated) | inactive |
| O=C(Nc1ncc(Cc2ccc(C(F)(F)F)cc2)s1)c1ccc(-c2ccccc2[N+](=O)[O-])o1 | inactive |
| Oc1cccc2cc(-c3ccccc3)cnc12 | inactive |
| O=C(Nc1ccccc1F)c1ccc(O)c2ncccc12 | inactive |
| Cc1csc(CNc2ncnc3ccc(-c4ccc(C(C)O)o4)cc23)n1 (configuration not stated) | inactive |
| O=C(O)c1ccc(CSc2nnc(-c3ccc([S+](=O)([O-])N4CCCC4)cc3)n2-c2ccccc2)cc1 | inactive |
| N#Cc1nc(NCCCO)nc(Nc2ccccc2)n1 | inactive |
| CCOC(=O)c1ccc(-c2ccc3ncnc(NCc4csc(C)n4)c3c2)o1 | inactive |
| Cc1ccc(NS(=O)(=O)c2ccc3c(c2)CC(=O)N3)cc1C | inactive |
| Cc1ccnc(NC(=S)N2CCN(c3ccc(O)cc3)CC2)c1 | inactive |
| NC(=O)C1CCN(c2nc(-c3ccccc3F)cs2)CC1 | inactive |
| CCOc1ccc(COc2ccc(-c3nc4ccccc4[nH]3)cc2)cc1 | inactive |
| COc1ccc(NC(=O)C(OC(=O)CNC(=O)c2ccccc2)c2ccccc2)cc1Cl (configuration not stated) | inactive |
| C#CCOc1cc(C2=Nn3c(nnc3-c3cccc(OCC(C)=O)c3)SC2)ccc1OC | inactive |
| O=S(=O)(Nc1nccs1)c1ccc(NCc2cc(F)ccc2O)cc1 | inactive |
| Cc1ccc(N(C)S(=O)(=O)c2ccc3c(c2)CCC(=O)N3)cc1C | inactive |
| Cc1ccc(OCCn2c(CCNC(=O)c3ccccc3Br)nc3ccccc32)cc1 | inactive |
| Cc1cc2c(s1)c1cnn(Cc3ccccc3F)c(=O)c1n2Cc1ccccc1F | inactive |
| O=C(OCC#CCSc1nnc(-c2cccc3ccccc23)o1)c1ccc(Cl)cc1 | inactive |

| Compound | Potency |
| --- | --- |
| Cc1cc2c(s1)c1cnn(Cc3c(F)ccc(C)c3Cl)c(=O)c1n2C | inactive |
| O=C(NCCc1nc2ccccc2n1CCO)C1CCCCC1 | inactive |
| Cc1sc(NC(=O)Cc2ccc3c(c2)OCO3)nc1-c1ccc2c(c1)CCN2C(=O)c1ccccc1Cl | inactive |
| COc1ccc(/C=C(\C)C2Nc3cccc4cccc(c34)N2)cc1 | inactive |
| COc1cc(Nc2nc(-c3ccncc3)nc3ccccc23)ccc1Cl | inactive |
| Cc1cccc(Cn2ncc3c4sc(C)cc4n(C)c3c2=O)c1 | inactive |
| COc1cc(NC(=S)N2CCN(c3cccc(C(F)(F)F)c3)CC2)nc2ccccc12 | inactive |
| Cc1ccc(NS(=O)(=O)c2cc3c(cc2Cl)NC(=O)CO3)cc1C | inactive |
| Cc1ccc(CNc2ncnc3ccc(-c4ccc5c(c4)OCO5)cc23)s1 | inactive |
| CC(=O)NCc1cc(Cl)c2cccnc2c1O | inactive |
| CCCCN1C(=O)c2ccccc2NC1c1ccc(OC)c(COc2ccc(NC(C)=O)cc2)c1 (configuration not stated) | inactive |
| Cc1cc(NS(=O)(=O)c2ccc(NS(=O)(=O)Cc3ccc(Cl)c(Cl)c3)cc2)no1 | inactive |
| N#Cc1ccc(N2CCN(S(=O)(=O)c3ccc4c(c3)CC(=O)N4)CC2)cc1 | inactive |
| Nc1ccc(S(=O)(=O)N2CCN(S(=O)(=O)c3ccc4c(c3)OCCO4)CC2)cc1 | inactive |
| NC(=O)C1CCN(c2nc(-c3ccc(Br)cc3)cs2)CC1 | inactive |
| NC(=O)C1CCN(c2nccc(-c3ccc(Br)cc3)n2)CC1 | inactive |
| N[C@H]1CCN(c2cnc3c(O)ccc(C(=O)O)c3c2)C1 | inactive |
| O=C1CCCC2=C1C(c1[nH]ncc1Cl)N=C(Nc1nc3cc(F)ccc3o1)N2 (configuration not stated) | inactive |
| Oc1ccc(Nc2nc(-c3ccncc3)nc3ccccc23)cc1F | inactive |

| Compound | Potency |
| --- | --- |
| O=C(O)CNc1cccc(-c2nn3c(=O)cc(N4CCNCC4)nc3s2)c1 | inactive |
| COc1ccc(-c2ccc3nnc(-c4ccccc4OC)n3n2)cc1OC | inactive |
| Cc1ccnc(NC(=S)N2CCN(c3cccc([N+](=O)[O-])c3)CC2)c1 | inactive |
| CNc1nnc(-c2cccc3ccccc23)s1 | inactive |
| FC(F)(F)c1ccccc1-c1nc(NCc2ccc(-c3cccc(Cl)c3)cc2)c2ccccc2n1 | inactive |
| CC(C)(C)CNc1nc(C#N)nc(Nc2ccccc2)n1 | inactive |
| COc1cc(O)c(C(CC(=O)N2CCC[C@H](C)C2)c2ccc3c(c2)OCO3)c(OC)c1 (some centres not stated) | inactive |
| Cc1cc(C)n2ncc(C(=O)NC3CCCCC3)c2n1 | inactive |
| COc1ccc([C@H]2[C@H](c3ccccc3)C(=O)N2Cc2ccccc2)cc1COc1ccc(NC(C)=O)cc1 | inactive |
| Cc1cc(N[S+](=O)([O-])c2cc3c(cc2Cl)CCC(=O)N3)ccc1Cl | inactive |
| O=S(=O)(c1ccccc1)N1CCN(c2nc(-c3ccc(Br)cc3)cs2)CC1 | inactive |
| COc1cccc(C2=Nn3c(nnc3-c3ccccc3O)SC2)c1 | inactive |
| Cc1cc(NS(=O)(=O)c2ccc(NC(=O)C(C)(C)c3ccc(Cl)c(Cl)c3)cc2)no1 | inactive |
| c1coc(CNc2nc(-c3cccs3)nc3ccccc23)c1 | inactive |
| O=C(NCCCc1ccccc1)C1CCN(c2nc(-c3ccc(Br)cc3)cs2)CC1 | inactive |
| CC(Nc1nc(-c2ccccc2C(F)(F)F)nc2ccccc12)c1ccc(-c2ccccc2)cc1 (configuration not stated) | inactive |
| c1cncc(CNc2ncnc3ccc(-c4ccco4)cc23)c1 | inactive |
| COc1cccc(Nc2nc(C#N)nc(NC3CCCC3)n2)c1 | inactive |
| Fc1cccc(CNc2ncnc3ccc(-c4cccc(Cl)c4)cc23)c1 | inactive |
